In PubChem BioAssay AID2782 (National Center for Advancing Translational Sciences (NCATS), 2010):
Results filed as inconclusive are left out. Activity calls are given as the source filed them. The call rests on the fitted dose curve; in most records, active means well fitted inhibition curve with a large enough effect in the polarisation, with a control signal flat (not every such curve was filed as active); inconclusive means small, poorly fitted or top-dose-only effect, or effect the other way, or a change in a side signal; inactive means no such curve, though single readings can be large or run the other way; the % refers to the polarisation.

Assay: Confirmation of Inhibitors Targeting the Menin-MLL Interaction in MLL Related Leukemias: Competition With Texas Red Labeled MLL-derived Mutant Peptide
Details: fluorescence polarization, Texas Red MLL peptide displacement; series mostly up to 94.6 µM; FP change, negative = inhibition: at the top concentration
Procedure, shortened: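 FP competition using menin at 200 nM with Texas Red-labeled mutant MLL peptide (50 nM) plus fluorescein MLL-w.t. peptide (25 nM) in 50 mM Tris-HCl pH 7.5, 50 mM NaCl, 1 mM DTT, 0.05% BSA; compound added, 1 hr ambient; polarization read per label.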
On the % scale 0 is the no-effect control and ±100 the full control effect; potency means the concentration at half of the fitted maximal effect.

Compound | FP change, negative = inhibition | Potency
Nc1cccc2c1C(=O)N(C(=O)c1ccco1)C2=O | -17.4% (inactive) | –
CC(c1ccncn1)N(C)Cc1nc(-c2ccc(C(F)(F)F)cc2)no1 (configuration not stated) | 15% (inactive) | –
CCC(c1nnnn1Cc1ccc(F)cc1)N1CCN(C2CCCCC2)CC1 (configuration not stated) | – | 35.5 µM (active)
CCCn1c(=O)c(C(=O)Nc2ccccc2C(=O)OCC)c(O)c2ccccc21 | 21.8% [at 288 µM] (inactive) | –
CNC[C@H](CC1CCCCC1)NC[C@H](Cc1ccccc1)NCCC12CC3CC(CC(C3)C1)C2 | – | 63.1 µM (active)
CC(=O)c1c(O)cc(O)cc1CC(=O)O | -19.4% (inactive) | –
O=C(Cn1c(=O)c2c3c(sc2n(Cc2ccccc2)c1=O)CCCC3)NCCO | 2.49% [at 288 µM] (inactive) | –
CCCNC(=O)c1ccc2c(=O)c(O)c(C)[nH]c2c1 | -5.15% (inactive) | –
CCC(=O)Nc1ccc(-c2cc(-c3ccccc3)nc(-c3ccc(NC(=O)CC)cc3)n2)cc1 | – | 39.8 µM (active)
CN(C)CCc1c[nH]c2ccc(CC3COC(=O)N3)cc12 (configuration not stated) | -9.96% [at 288 µM] (inactive) | –
CN(C)/C=C(/C(=O)c1ccc(Cl)cc1)S(=O)(=O)c1ccc(Cl)cc1 | 6.48% [at 288 µM] (inactive) | –
O=C(N1CCOCC1)N1CCN(S(=O)(=O)c2ccc(Cl)cc2)CC1 | 2.27% (inactive) | –
CCOC(=O)c1cnc2ccc(OCC)cc2c1N1CCN(C)CC1 | – | 31.7 µM (active)
N#Cc1ccc(Cl)cc1NC(=O)CNCc1cccs1 | 2.73% (inactive) | –
Cc1cc2c(c(=O)n1Cc1ccccc1)C1O[C@](c3ccsc3)(Cc3cc(C#N)ccc31)O2 | -15.7% [at 23.7 µM] (inactive) | –
O=C(Nc1ccc2c(c1)OCO2)c1ccccc1 | -17.2% (inactive) | –
COc1ccccc1NS(=O)(=O)c1cc(N2Cc3ccccc3C2=N)ccc1N1CCOCC1 | – | 50.1 µM (active)
